Results filed as inconclusive are left out. Calls of active or inactive are those of the source. Calls follow the shape of the dose curve; as a rule, active = well fitted inhibition curve with a large enough effect; inconclusive = small, poorly fitted or top-dose-only effect; inactive = flat fitted curve, though single readings scatter.
Tests used:
Assay in all cases: qHTS profiling for inhibitors of Plasmodium falciparum proliferation (AID 504749); also: nearly all actives have a fitted effect of over 60% in size
Conditions in all cases: P. falciparum in erythrocytes, SYBR Green DNA, 72 h
CP286 = test system: CP286
Outline: (§1)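 Parasite proliferation within erythrocytes, 72 h exposure. Endpoint: SYBR Green I fluorescence after overnight lysis at room temperature. Controls: 0.29 uM artemisinin, DMSO.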

CP291 = test system: CP291
Outline: as §1

CP297 = test system: CP297
Outline: as §1

CP305 = test system: CP305
Outline: as §1

CP315 = test system: CP315
Outline: as §1

CP325 = test system: CP325
Outline: as §1

CP329 = test system: CP329
Outline: as §1

CP335 = test system: CP335
Outline: as §1

DFO2036 = test system: DFO2036
Outline: as §1

DIV14 = test system: DIV14
Outline: as §1

DIV17 = test system: DIV17
Outline: as §1

DIV30 = test system: DIV30
Outline: as §1

Dd2 = test system: Dd2
Outline: as §1

ECU = test system: ECU
Outline: as §1

GB4 = test system: GB4
Outline: as §1

HB3 = test system: HB3
Outline: as §1

ICS = test system: ICS
Outline: as §1

N140 = test system: N140
Outline: as §1

P93_24 = test system: P93_24
Outline: as §1

JCK = test system: JCK
Outline: as §1

Measured: Potency
Potency is read from the fitted curve at half-maximal effect.

CC[C@]1(O)CC2CN(CCc3c([nH]c4ccccc34)[C@@](C(=O)OC)(c3cc4c(cc3OC)N(C)[C@H]3[C@@](O)(C(=O)OC)[C@H](OC(C)=O)[C@]5(CC)C=CCN6CC[C@]43[C@@H]65)C2)C1 (some centres undefined)
active: CP286 0.158 µM | CP291 1.9 µM | CP297 3.01 µM | CP305 3.38 µM | CP315 1.69 µM | CP325 3.38 µM | CP329 2.39 µM | CP335 0.675 µM | DFO2036 3.55 µM | DIV14 6.75 µM | DIV17 6.75 µM | DIV30 1.9 µM | Dd2 0.178 µM | ECU 2.24 µM | GB4 1.9 µM | HB3 0.398 µM | ICS 0.708 µM | N140 2.82 µM | P93_24 1.26 µM

CC(=O)O[C@H]1C(=O)[C@@]2(C)[C@H]([C@H](OC(=O)c3ccccc3)[C@]3(O)C[C@H](OC(=O)[C@H](O)[C@@H](NC(=O)c4ccccc4)c4ccccc4)C(C)=C1C3(C)C)[C@]1(OC(C)=O)CO[C@@H]1C[C@@H]2O
active: CP286 0.178 µM | CP291 0.478 µM | CP297 0.757 µM | CP305 0.601 µM | CP315 0.478 µM | CP325 0.536 µM | CP329 0.601 µM | CP335 0.269 µM | DFO2036 0.282 µM | DIV14 0.953 µM | DIV17 0.953 µM | DIV30 0.601 µM | Dd2 0.126 µM | ECU 0.891 µM | GB4 0.338 µM | HB3 1 µM | ICS 0.398 µM | JCK 11.2 µM | N140 0.631 µM | P93_24 0.631 µM

From PubChem BioAssay (NCATS)
